# Screens: PubChem BioAssay, National Center for Advancing Translational Sciences (NCATS)
# This is a sample that favours compounds with a hit; in the whole collection about 7.5% have one here.
# SMN2 splice enh = SMN2 splice variant enhancement; HEK293 SMN2-luciferase splicing reporter, luminescence, 30-36 h; Potency, µM (highest dose often 46.1 µM), inactives show at the top dose activity change, positive = activation, hits mostly activators; 210,000 tested, 2.8% active; also: % of control where 0% means no effect; nearly all actives have a fitted effect of over 55% in size
#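 qHTS luciferase splicing reporter: luminescence rises when SMN2 exon 7 is included in transfected HEK293 cells. Compound exposure lasted 30-36 h at 37C, with 4.5 mM final sodium butyrate as control, followed by a ONE-Glo read.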
# NPC1 prom act = NPC1 promoter activation | Potency, µM (titrated, usually from 9.22 µM), for the others: at the highest dose activation, usual class: activators | 320,000 tested, 2.4% active | Huh7 NPC1 promoter luciferase reporter, 24 h | AID 485313; also: % of control where 0% means no effect; nearly all actives have a fitted effect of over 60% in size
#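 Readout is luciferase luminescence, reflecting NPC1 promoter activation in stably transfected Huh7 cells after 24 h compound exposure at 37 °C in reduced-serum medium with 10% FBS.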
# Rab9 prom act = activates the Rab9 promoter | Huh7 Rab9 promoter-luciferase reporter, luminescence, 24 h | Potency, µM (titrated, usually from 9.22 µM), for the others: at the highest dose activation, negative = inhibition, most hits filed as activators | 320,000 tested, 2.8% active; also: % of control where 0% means no effect; nearly all actives have a fitted effect of over 60% in size
#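 Quantitative HTS format; Huh7 Rab9-luciferase reporter cells (1500/well) receive compound 2 h post-plating, incubate 24 h at 37 °C, then get luciferase reagent for 10 min before luminescence reading.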
# ELG1 genotox = inducers of genotoxicity in HEK293T ELG1-luciferase cells; AID 504466; Potency, µM (top dose mostly 46 µM), without a hit: at the highest dose activity change, positive = activation, actives largely listed as activators; 330,000 tested, 1.3% active; HEK293T ELG1-luciferase reporter, luminescence, 16 h; also: % of control where 0% means no effect; nearly all actives have a fitted effect of over 60% in size
#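 HEK293T cells expressing luciferase-tagged ELG1 were treated with compound or DMSO for 16 hr at 37°C. Luciferase activity was then read after 30 min with ONE-Glo at room temperature; rising signal flags genetic stress.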
# FLuc modulator = inhibits or activates purified firefly luciferase, miR-21 counter-screen; P08659; purified FLuc, Km substrates, luminescence inhibition; Potency, µM (highest dose often 57.5 µM), without a hit: top-dose activity change, negative = inhibition, actives largely listed as inhibitors; 360,000 tested, 6.9% active; AID 588342;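 also: plate controls were vehicle for no effect and reference inhibitor for full effect; nearly all actives have a fitted effect of over 55% in size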
# Target sequence (P08659 whole entry, looked up): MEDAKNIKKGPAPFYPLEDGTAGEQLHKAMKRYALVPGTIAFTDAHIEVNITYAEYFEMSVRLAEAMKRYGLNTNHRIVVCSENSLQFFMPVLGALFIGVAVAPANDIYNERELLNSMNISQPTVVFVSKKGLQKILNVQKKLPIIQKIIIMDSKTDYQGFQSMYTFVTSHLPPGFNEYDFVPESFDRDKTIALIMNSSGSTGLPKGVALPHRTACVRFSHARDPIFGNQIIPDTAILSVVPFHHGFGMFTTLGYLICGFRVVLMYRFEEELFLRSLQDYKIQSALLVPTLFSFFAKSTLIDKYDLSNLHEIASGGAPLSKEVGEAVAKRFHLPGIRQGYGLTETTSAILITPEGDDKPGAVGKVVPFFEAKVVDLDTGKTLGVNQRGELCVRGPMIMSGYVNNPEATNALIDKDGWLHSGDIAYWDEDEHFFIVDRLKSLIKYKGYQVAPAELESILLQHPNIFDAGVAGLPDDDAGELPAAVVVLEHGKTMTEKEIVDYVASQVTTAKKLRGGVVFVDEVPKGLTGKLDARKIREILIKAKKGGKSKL
#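 Purified P. pyralis luciferase (10nM final) with 10uM D-luciferin and 10uM ATP (Km levels) in 50mM Tris acetate pH 7.5, 10mM Mg acetate, 0.01% Tween-20, 0.05% BSA; qHTS 6-point titration, ~60 µM downward; luminescence read.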
# Active calls of the source: *; ? = inconclusive; . = no result given; [ ] = dose if it differs, or a comment. Calls follow the shape of the dose curve; as a rule, active = well fitted curve in the direction sought with a large enough effect; inconclusive = small, poorly fitted or top-dose-only effect, or another doubt; inactive = no such curve, though single readings can be large; an effect the other way counts as inactive or inconclusive. Potency is read from the fitted curve at half-maximal effect.
SMILES,SMN2 splice enh,NPC1 prom act,Rab9 prom act,ELG1 genotox,FLuc modulator
O=C(NC1CCCCCC1)C1CCN(C(=O)c2cccc(Cl)c2)CC1,.,0%,2%,-3%,4%
Clc1cncc(Cl)c1N/N=C/c1ccccc1,.,28%,-1%,6%,21µM*
Cc1ccc(SCn2nnc3ccccc3c2=O)c(C)c1,16µM*,?,2.5µM*,?,19µM*
Cc1cc(C)cc(C(=O)Nc2nnc(SCC(=O)N3CCCc4ccccc43)s2)c1,3%,-2%,1%,2%,?
CC(=O)Nc1ccc(CN2CCCN(C)CC2)cc1,.,-3%,-2%,-4%,0%
O=C(Nc1ccc2ccccc2c1)c1cccc(F)c1,.,1.3µM*,0.71µM*,?,2.1µM*
CCn1ccc(C(=O)Nc2ccc3c(c2)CCC3)n1,.,1µM*,1µM*,?,3µM*
COc1cc(/C=C(\C#N)C(=O)NCC2CCCO2)ccc1OC(C)C (stereo not given),-9%,3%,-1%,-1%,?
CC(NC(=O)COC(=O)c1ccc(N(C)C)cc1)c1ccccc1 (stereo not given),11%,-3%,-5%,-7%,-8%
O=C(CN1C(=O)CCc2cc(S(=O)(=O)N3CCOCC3)ccc21)NCc1ccc(Cl)cc1,.,.,.,.,4%
CCOC(=O)c1sc(NC(=O)c2ccc(S(=O)(=O)N(C)C)cc2)nc1C,?,-15%,-12%,4%,-17%
O=C(CSc1ncc(-c2ccccc2)[nH]1)Nc1ccccc1F,10%,18%,25%,?,27µM*
O=C(N/N=C/c1cn(-c2ccccc2)nc1-c1cc2ccccc2o1)c1cccnc1,4µM*,?,?,?,2.1µM*
COc1ccccc1NC(=O)CCN1C(=O)C2C3CCC(C3)C2C1=O (stereo not given),.,5%,3%,0%,1%
CC(=O)NC1=NC(=O)/C(=C/c2cc(C)n(-c3cccc(C(=O)O)c3)c2C)S1,.,-8%,-7%,0%,15µM*
CCC(CC)c1nnc(NC(=O)C2COc3ccccc3O2)s1 (stereo not given),?,1.6µM*,1.3µM*,?,7.6µM*
Cc1ccc(-c2nn3cnnc3c3ccccc23)cc1C,-12%,-4%,-4%,-2%,-3%
CC(C)CCNC(=O)CCCOc1cc(=O)n(C)c2ccccc12,13µM*,-8%,-1%,?,5%
Cc1ccc(/C=N/n2c(C)nc3ccccc3c2=O)s1,?,?,3.5µM*,14%,?
Cc1ccc(NC(=O)c2cc(-c3ccc4c(c3)OCO4)on2)cc1C,.,-1%,1%,?,0%
Nc1ccc(C(=O)Nc2ccc3nc(-c4ccncc4)[nH]c3c2)cc1,?,0%,11%,-2%,17µM*
COC(=O)[C@@]1(Cc2ccc(OC)cc2)[C@H]2c3cc(C(=O)N(C)C)n(Cc4ccc(OC)c(OC)c4)c3C[C@H]2CN1C(=O)c1ccccc1,-15%,.,.,.,.
O=C(c1ccc(Cl)cc1)n1c(NCc2ccccc2)n[nH]c1=S,-2%,5%,-2%,3%,-17%
O=C(N=Nc1c(O)[nH]c2ccccc12)c1ccc2c(c1)OCO2,11µM*,2.2µM*,0.56µM*,?,0.6µM*
COc1ccc2nc(Cl)c(/C=N/Nc3ccccn3)cc2c1,?,28%,?,?,0.54µM*
SMILES,SMN2 splice enh,NPC1 prom act,Rab9 prom act,ELG1 genotox,FLuc modulator
Cc1nc(CCNC(=O)c2cc(COc3ccc(F)cc3Cl)on2)sc1C,.,22%,12%,-4%,21µM*
COc1cccc(/C=N/Nc2ccccc2C(=O)O)c1O,.,0.56µM*,0.4µM*,4.1µM*,1.3µM*
CCc1ccc(S(=O)(=O)Nc2ccc(-c3ccc(N4CCCC4)nn3)cc2)cc1,.,.,.,.,1%
CC(C)c1ccc2oc(-c3ccc(NC(=O)c4ncn[nH]4)cc3)nc2c1,?,?,?,9.2µM*,1.5µM*
COc1ccc(OCCOc2ccc(C)nc2[N+](=O)[O-])cc1,?,?,?,?,24µM*
O=C(Cc1ccccc1)Nc1sc2c(c1C(=O)Nc1ccc(Br)cc1)CCCC2,-8%,.,.,.,5%
C=CCNC(=S)NNC(=O)COc1cccc(Cl)c1,2%,3%,3%,2%,6%
O=C(Oc1cccc(-c2cnc3ccccc3n2)c1)c1ccco1,13µM*,?,3.2µM*,?,24µM*
O=C(NC1=NCCS1)c1ccc(C(F)(F)F)cc1,.,2.8µM*,15%[1.84 µM],?,11µM*
COc1cc(/C=N/NC(=O)c2ccc3c(c2)OCCO3)cc(Cl)c1O,.,22%,2%,10%,13µM*
O=C(Nc1ccc(F)cc1)Nc1cccnc1,.,10%,4%,1%,17µM*
COC(=O)CCN1CCc2cc(N=Nc3ccc([N+](=O)[O-])cc3)ccc21,.,1.1µM*,1.1µM*,?,0.67µM*
COc1cc(/C=C(\C#N)c2nc3ccccc3[nH]2)ccc1OC(=O)c1ccco1,35µM*,26%,?,?,0.95µM*
CCc1ccc(OCCCCN(C)Cc2ccccc2)cc1,.,1%,2%,5%,-2%
CC(C)OCCCNC(=O)c1ccc(CSc2nc3cccnc3n2Cc2ccccc2)cc1,.,.,.,.,-13%
COc1cc(/C=C/c2nc3cc(Cl)ccc3c(=O)n2-c2cccc(C(F)(F)F)c2)cc(OC)c1OC,.,.,.,.,-2%
Cc1[nH]n(-c2ccccc2)c(=O)c1/C=C1\C=NN=C1c1ccccc1,.,-1%,0%,12%,12µM*
Cn1nc(C(F)(F)F)c(/C=N/OC(=O)c2ccccc2)c1Cl,-6%,-2%,-7%,1%,?
CC1=C(c2ccccc2)[N+](=O)C2(CCCC2)N1[O-],-2%,-1%,-5%,2%,3%
CCCCNC(=S)Nc1ccc(F)cc1,.,0%,-2%,-2%,3%
CCC1CCCCN1C(=O)CSc1nnc(-c2cccs2)o1 (stereo not given),?,?,3.2µM*,6.5µM*,17µM*
Cc1cc(C(=O)CSc2n[nH]c(N)n2)c(C)n1-c1cc(F)ccc1F,13%,25%,?,10%,-3%[2.3 µM]
Cc1ccccc1CNC(=O)CCn1nc(C)c2c(C)n(-c3ccccc3)nc2c1=O,.,-2%,-3%,1%,1%
O=C(COc1ccc2ccccc2c1)NC1=NCCS1,9%,4.5µM*,?,8%,4.8µM*
Cc1ccc(N=Cc2sccc2C)cc1C,29%,1%,2%,0%,1.9µM*
Cn1c(SCc2nc3ccccc3s2)nnc1-c1cccs1,-12%,18%,6%,?,?
O=C(O)c1cc(N/N=C/C(Cl)=C/c2ccccc2)ccc1Cl,0.89µM*,?,?,?,0.11µM*
CCOC(=O)c1cnc(SCC(C)C)nc1N,14µM*,3.2µM*,2.5µM*,?,6.7µM*
Cc1c(C(=O)O)sc2nc(/C=C/c3cccc(O)c3)[nH]c(=O)c12,.,-12%,-7%[1.84 µM],0%,17µM*
O=C(CCSc1ccccc1Cl)Nc1cccc([N+](=O)[O-])c1,?,16%,22%,?,?
